The panel holds about 83,000 compounds, 20% with a hit somewhere; the sample as a whole holds those more often.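 Single-dose data. Exposure time 48 hours. Values below 10 considered active.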 A number with no mark means an inactive call. Active and inactive are the calls of the source.

The test system of the experiment is K-562 leukemia. As to the kind of experiment: NCI-60 one-dose screen, 48 h (100 = growth as untreated, 0 = no growth, -100 = all killed). Conditions: 10 µM.
As for `CCN(CC)CCOc1ccc2c(c1O)C(=O)c1ccccc1C2=O`, the growth was 71.6%.
With `CS(=O)(=O)c1nccc(-c2c(-c3cccc(O)c3)nc3sccn23)n1` the figure was 101%; with `CC(=O)[C@H]1CC[C@]2(C)[C@@H]1CC[C@@H]1[C@@]3(C)CC(CCC#N)(CCC#N)C(=O)C(C)(C)[C@@H]3CC[C@]12C`, 110%.
The figure for `COc1cc(-c2nn(-c3cccc(NC(=O)CN4CCOCC4)c3)cc2-c2cccnc2)ccc1Cl` is 42.2%; for `CNS(=O)(=O)Oc1ccc(-c2sc3cc(OS(=O)(=O)NC)ccc3c2C(=O)c2ccc(OCCN3CCCCC3)cc2)cc1` it is 9.88% (active); for `Clc1ccc(/C=C2\CCCC3C2=Nc2ccccc2NC3c2ccc(Cl)cc2)cc1` (stereo not drawn) it is 47.2%.
With `CCOS(=O)(=O)c1c(C(C)C)cc(C(C)C)cc1C(C)C` the figure was 92.8%.
`COc1cc(/C=C/c2cc(/C=C/c3ccc(O)c(OC)c3)n(C(=O)Nc3ccccc3Cl)n2)ccc1O`: the growth is 2.27% (active).

These data come from PubChem BioAssay (NCI).
